Among the data in PubChem BioAssay (EPA / NIEHS) are outcome and AC50 values, retold here.

Active and inactive are the calls of the source. Rule for the calls: active = hit-call score of the fitted dose curve at least 0.9, where 1 is the maximum; inactive = score below 0.9.

A short description of the assay: APR_HepG2_MicrotubuleCSK_24hr: Apredica 24-hour HepG2 Assay for Microtubule CSK Stabilty (AID 2282909). As to conditions: HepG2 microtubule cytoskeleton imaging, actives raise or lower the signal. The method, then: APR_HepG2_24hr is a cell-based, multiplexed-readout assay that uses HepG2, a human liver cell line, with measurements taken at 24 hours after chemical dosing in a 384-well plate.APR_HepG2_MicrotubuleCSK_24hr is one of 10 assay component(s) measured or calculated from the APR_HepG2_24hr assay. It is designed to make measurements of protein conformation, a form of conformation reporter, as detected with fluorescence intensity signals by HCS Fluorescent Imaging technology.Data from the assay component APR_HepG2_MicrotubuleCSK_24hr was analyzed into 1 assay endpoint. This assay endpoint, APR_HepG2_MicrotubuleCSK_24hr, was analyzed with bidirectional fitting relative to DMSO as the negative control and baseline of activity. Using a type of conformation reporter, measures of protein for gain or loss-of-signal activity can be used to understand the signaling at the cellular-level. Furthermore, this assay endpoint can be referred to as a primary readout, because this assay has produced multiple assay endpoints where this one serves a signaling function. To generalize the intended target to other relatable targets, this assay endpoint is annotated to the cell morphology intended target family, where the subfamily is cell conformation.
Cells were treated with dimethyl sulfoxide (DMSO) as a solvent control at a final concentration of 0.5% v/v or with compounds in DMSO with a resulting final DMSO concentration of 0.5% v/v. Compound treatment was done at concentrations of 0.39, 0.78, 1.56, 3.12, 6.24, 12.5, 25, 50, 100, and 200 uM in duplicate on each plate. Cells were treated with compounds for 1, 24, or 72 hr. Carbonyl […] m-chloro-phenylhydrazone (CCCP) and taxol were used as positive controls for mitochondrial function and cytoskeletal stability, respectively; DMSO served as the negative control for this experiment. Cells were fixed by the direct addition of 50 uL formaldehyde in Hank's Balanced Salt Solution (HBSS) to a final concentration of 3.7%. After incubation in the fixation medium for 30 min at room temperature (293-298 K), cells were rinsed twice with HBSS and treated with cell permeabilization buffer (16 uL of 0.5% Triton X-100) for 10 min at room temperature (293-298 K) before labeling. For mitochondrial membrane potential and mitochondrial measurements, pre-fixed cells were incubated with 50 uL of MitoTracker Red CMXRos (Invitrogen) at a concentration of 250 nM for 30 min before fixation. In the remaining cases, post-fixed cells were labeled by incubation with a multiplexed mixture of primary antibodies in HBSS for 60 min at room temperature (293-298 K) to detect immunoreactivity of c-Jun (1:500), phospho-histone H3 (1:100), phospho-histone H2A.x (1:200), p53 (1:400), alpha-tubulin (1:200) and Hoechst 33342 (2 ug/mL). Cells were labeled for multiplexed imaging on two separate plates: a) Hoechst 33342, MitoTracker Red, phospho-histone H3, and alpha-tubulin, and b) Hoechst 33342, phospho-histone H2A.x, and c-Jun. A final rinse with HBSS (50 uL) was performed before analysis. The primary and secondary antibodies for the proteins were phospho-histone H3 (rabbit anti-phospho-histone H3 and FITC-donkey anti-rabbit IgG), phospho-histone H2A.x (mouse anti-phospho-histone H2A.x and FITC-donkey anti-mouse IgG), c-Jun (rabbit anti-phospho-c-Jun and Cy3-donkey anti-rabbit IgG), p53 (sheep anti-p53 and Cy5-donkey anti-sheep IgG), alpha-tubulin (mouse anti-alpha-tubulin and Cy5-donkey anti-mouse IgG). These antibodies are available as the CellCiphr HepG2 assay kit (Millipore).Digital images of each well were captured using a Cellomics ArrayScan VTI (Thermo Scientific Cellomics) (0.8 NA objective, 0.63x optical coupler, and XF-93 filter set) at 20x magnification. The images were acquired using the autofocus feature of the ArrayScan instrument, which entails the following steps. First, the camera focuses on channel 1 (Hoechst 33342), where nuclei are identified. Second, a Z offset of 1 um is used for capturing mitochondria (MitoTracker Red). […]
As for `CC(C)CC(C)(O)C#CC(C)(O)CC(C)C` (stereo not given), the molecule was classed as inactive.

Turning to `O=C(O)CC(O)C(=O)O` (stereo not given), the molecule was called inactive. Consider `On1ccccc1=S`, for which the result was inactive. For the molecule `NC(=O)NO`, the result was inactive. On the same count and under the same terms, the value for `C1N2CN3CN1CN(C2)C3` was “inactive”. Take `O=C(O)c1cccc(N(Cc2cccnc2)c2ccc(OC(F)F)c(OC(F)F)c2)c1`: the outcome was inactive. On the same count and under the same terms, then `O=C(O)c1cccc(Oc2ccccc2)c1`, with “inactive”. Consider `CCOC(=O)c1ccc(C2CCC(NC[C@H](O)COc3ccc(O)c(NS(C)(=O)=O)c3)CC2)cc1` (stereo not given in full), for which the half-maximal activity concentration (AC50) was 90.2 µM (active). With `O=C(CCCCCCCCc1cccnc1)N1CCC(C=C(c2ccccc2)c2ccccc2)CC1`, the molecule was called inactive.

In the case of `Cn1c(=O)c2c(ncn2C)n(C)c1=O`, the molecule was called inactive. For `CC(C)CCCCCCCOC(=O)CCCCC(=O)OCCCCCCCC(C)C`, the molecule was classed as inactive. On the same count and under the same terms, the value for `CC(C)CCCCCCOC(=O)c1ccc(C(=O)OCCCCCCC(C)C)c(C(=O)OCCCCCCC(C)C)c1` was “inactive”. As to `O=C(O)c1cc(N=Nc2ccc(S(=O)(=O)Nc3ccccn3)cc2)ccc1O`, the molecule was called inactive. With `CCCN(C1CCN(C(=O)C2CCNCC2)CC1)[C@@H]1CCc2ccc(OC)cc2C1`, the outcome was inactive. Take `CC(C)(O)c1coc(S(=O)(=O)NC(=O)Nc2c3c(cc4c2CCC4)CCC3)c1`: the molecule was called inactive. In the case of `Nc1ccc(Nc2ccccc2)cc1`, the result was inactive.

For `CCN(C(=O)c1cc(C)cc(OC[C@H](C)Nc2ccncc2)c1)C(C)C`, the outcome was inactive. Take `CC1(C)C(=O)N(Br)C(=O)N1Br`: the call was inactive.

With `COc1ccc2sc(C(=O)Nc3nnn[nH]3)c(OC(C)C)c2c1`, the molecule was classed as inactive. The same measure, in the same setting: the value for `COC(=O)c1c(Cl)c(Cl)c(C(=O)OC)c(Cl)c1Cl` was “inactive”; that for `O=C(O)CCN(C1(C(=O)NO)CCCC1)S(=O)(=O)c1ccc(Oc2ccc(F)cc2)cc1` was “inactive”. For `Cn1cnc([N+](=O)[O-])c1Sc1ncnc2nc[nH]c12`, the molecule was classed as inactive. Regarding `C=CCCCCCCCCC(=O)O`, the outcome was inactive. With `CCCCCCCCCCCCCCCO`, the molecule was classed as inactive. As to `CC[C@H](C)C(=O)O[C@H]1C[C@@H](C)C=C2C=C[C@H](C)[C@H](CC[C@@H]3C[C@@H](O)CC(=O)O3)[C@H]21`, the molecule was called inactive. `CC(=O)OCCC(C)C`: the call was inactive. Take `CC(C)=CCCC(C)CCO` (stereo not given): the result was inactive. Take `Cn1c(=O)cc(Oc2ccc(F)cc2F)c2cnc(NCC(C)(C)O)nc21`: the result was inactive. `O=C1CCCCCN1`: the molecule was called inactive. With `CC(C)CCO`, the call was inactive. With `COc1cccc(-c2ccc(/C=C\CN3CCCCCC3)cc2Cl)c1`, the call was inactive. As to `CCCCC(CC)COC(=O)c1ccc(C(=O)OCC(CC)CCCC)cc1` (stereo not given), the result was inactive. In the case of `CCc1cc(SCc2sc(-c3ccc(C(F)(F)F)cc3)nc2CN2CCN(c3ccc(OC)cc3)CC2)ccc1OCC(=O)O`, the concentration at half-maximal activity (AC50) was 48.5 µM (active).

Turning to `CCOCCO`, the call was inactive.

As to `CC1=CC(=O)CC(C)(C)C1`, the molecule was called inactive. On to `O=c1[nH]c2ccc(S(=O)CCN3CCC(Cc4ccc(F)cc4)CC3)cc2o1` (stereo not given), for which the molecule was classed as inactive.

`Nc1cccc(N)c1`: the molecule was called inactive. As to `Nc1nc2ncc(CNc3ccc(C(=O)N[C@@H](CCC(=O)O)C(=O)O)cc3)nc2c(=O)[nH]1`, the molecule was classed as inactive. Regarding `COC(=O)c1ccccc1O`, the call was inactive.

Consider `COc1ccc(/C=C/S(=O)(=O)NC(=O)c2ccc(C)cc2Cl)cc1`, for which the molecule was classed as inactive.
